Sampled rows, rich in hits. Any-hit rate of the full collection: about 2%.
STK33 kin inh: STK33 kinase inhibitors, primary screen, biochemical, luminescence, ADP-Glo, MBP substrate; Serine/threonine-protein kinase 33 (Homo sapiens), Q9BYT3; inhibition, % at 12.5 µM; 0.44% of 27,000 active; AID 2322, 2010; in the data active = inhibition above about 20%
p53 PUMA act: mutant p53 pathway re-activators, primary screen, cell-based, SW480, luciferase, single point, HTS. 1.5% of 28,000 active. SW480 PUMA-promoter luciferase, p53 mutant reactivation. activation, % at 9.98 µM; in the data active = activation above about 52%
ID4 SMM: binders of human ID4 protein, primary screen, biochemical, small molecule microarray, single point; DNA-binding protein inhibitor ID-4 (Homo sapiens), P47928; 1.2% of 31,000 active; Flag-ID4 binding, fluorescence F/B; calls only; AID 624137, 2012; call rule not given here;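 note: a binder raises fluorescence above local background on the spot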
Target sequence (P47928 whole entry, looked up): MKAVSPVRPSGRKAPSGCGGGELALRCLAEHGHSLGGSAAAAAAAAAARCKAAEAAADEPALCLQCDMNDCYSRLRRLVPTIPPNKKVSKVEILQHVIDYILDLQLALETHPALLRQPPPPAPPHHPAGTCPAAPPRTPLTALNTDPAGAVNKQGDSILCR
Numbers without * were called inactive.

Results for COc1cc(CO)ccc1OCC(=O)Nc1ccc(Br)cc1 ?
STK33 kin inh: 1.9; p53 PUMA act: inconclusive; ID4 SMM: inactive

Results for COc1cc(NC(=O)C(C)Oc2ccc(Cl)cc2Cl)ccc1NC(=O)c1ccco1 (configuration not stated) ?
STK33 kin inh: 9.4; p53 PUMA act: 67.1*; ID4 SMM: inactive

What do the screens show for `O=C(NCc1ccco1)c1cc2nc(-c3cccs3)cc(C(F)(F)Cl)n2n1`?
STK33 kin inh: 0.5; p53 PUMA act: 18.3; ID4 SMM: inactive

Results for C[C@@H]1CN([C@@H](C)CO)C(=O)CCCn2cc(nn2)CO[C@@H]1CN(C)CC1CCCCC1 ?
STK33 kin inh: -2.1; ID4 SMM: inactive

How did O=C(COc1ccc(CO)cc1)Nc1ccccc1 do in these assays?
STK33 kin inh: -5.7; p53 PUMA act: 65.9*; ID4 SMM: inactive

What do the screens show for `COc1ccc(NC(=O)C(C)Oc2ccccc2)c([N+](=O)[O-])c1` (configuration not stated)?
STK33 kin inh: 7.2; p53 PUMA act: 86.2*; ID4 SMM: inactive

How did COc1cc(CO)ccc1OC(C)=O do in these assays?
ID4 SMM: inactive

What do the screens show for `C[C@@H]1CN([C@@H](C)CO)C(=O)CCCn2nncc2CO[C@@H]1CN(C)C(=O)Nc1ccccc1F`?
STK33 kin inh: -0.2; p53 PUMA act: 6.8; ID4 SMM: inactive

How did Cc1ccc(C(=O)Nc2ccc(OCC(=O)O)cc2)cc1 do in these assays?
STK33 kin inh: 0.5; p53 PUMA act: -24.3; ID4 SMM: inactive

What do the screens show for `CSc1nc(SCC(=O)Nc2cccc(C)c2)c2c3c(sc2n1)CCCC3`?
STK33 kin inh: -2.7; p53 PUMA act: 9.0; ID4 SMM: inactive

How did Cc1ccc(NC(=O)COc2ccc(C(C)(C)C)cc2)c([N+](=O)[O-])c1 do in these assays?
STK33 kin inh: 2.7; p53 PUMA act: 18.0; ID4 SMM: inactive

How did COc1ccccc1NC(=O)N(C)C[C@H]1OCc2cnnn2CCCC(=O)N([C@@H](C)CO)C[C@H]1C do in these assays?
STK33 kin inh: 0.3; p53 PUMA act: -10.2; ID4 SMM: inactive

How did Cc1ccc2nc(-c3ccc(NC(=O)CSc4nnc(C)s4)cc3)sc2c1 do in these assays?
STK33 kin inh: -0.1; p53 PUMA act: -63.5; ID4 SMM: inactive

How did C[C@H](CO)N1C[C@H](C)[C@@H](CN(C)C(=O)Nc2cc(F)ccc2F)Oc2cc(C#CC3CCCC3)ccc2S1(=O)=O do in these assays?
ID4 SMM: inactive

Results for O=C(COc1ccc(Br)cc1CO)Nc1ccccc1 ?
STK33 kin inh: 1.9; p53 PUMA act: 126.7*; ID4 SMM: inactive

Results for Cc1ccccc1NC(=O)CSc1ncnc2c1sc1nc(N3CCOCC3)c3c(c12)CCCC3 ?
STK33 kin inh: 0.8; p53 PUMA act: 1.6; ID4 SMM: inactive

Results for O=C(O)CCC(=O)Nc1cccc(C(F)(F)F)c1 ?
STK33 kin inh: 0.8; p53 PUMA act: -6.3; ID4 SMM: inactive

What do the screens show for `NCCNc1ccc([N+](=O)[O-])c(Sc2nc3ccccc3[nH]2)c1`?
STK33 kin inh: -1.8; p53 PUMA act: -18.4; ID4 SMM: inactive

What do the screens show for `Cc1ccc2c(C(=O)Nc3sc4c(c3C(N)=O)CCCCC4)cc(-c3ccccn3)nc2c1C`?
STK33 kin inh: 5.7; p53 PUMA act: 6.1; ID4 SMM: active

Results for CCc1cc(OCCSc2nc(C)cc(=O)[nH]2)ccc1Cl ?
STK33 kin inh: 4.7; p53 PUMA act: 3.3; ID4 SMM: inactive

Results for Cn1c2ccccc2c2nnc(SCCN3CCCCC3)nc21 ?
STK33 kin inh: 1.1; p53 PUMA act: 5.2; ID4 SMM: active

Results for Nc1nnc(SC2c3cccc4cccc(c34)C2NS(=O)(=O)c2ccc(Cl)cc2)s1 (configuration not stated) ?
STK33 kin inh: 0.7; p53 PUMA act: -2.1; ID4 SMM: inactive

What do the screens show for `Cc1sc2ncnc(SCC(=O)c3ccc(Cl)c(Cl)c3)c2c1C`?
STK33 kin inh: 1.5; p53 PUMA act: -2.9; ID4 SMM: inactive

What do the screens show for `COc1ccc(-c2cn(CC(=O)N3CCOCC3)nn2)cc1OC`?
ID4 SMM: inactive
